Assay results reported in PubChem BioAssay AID1851 (National Center for Advancing Translational Sciences (NCATS), 2009).
The whole screen tested about 16,000 compounds, of which about 4,000 (25%) were called active. Not shown: some 26% with an inconclusive outcome. Calls follow the shape of the dose curve; as a rule, active = well fitted curve in the direction sought with a large enough effect; inconclusive = small, poorly fitted or top-dose-only effect, or effect the other way; inactive = no such curve, though single readings can be large or run the other way. Not all results are given here.

Target: Cytochrome P450 2C9 (Homo sapiens) (UniProt P11712)
Sequence (P11712 whole entry, looked up): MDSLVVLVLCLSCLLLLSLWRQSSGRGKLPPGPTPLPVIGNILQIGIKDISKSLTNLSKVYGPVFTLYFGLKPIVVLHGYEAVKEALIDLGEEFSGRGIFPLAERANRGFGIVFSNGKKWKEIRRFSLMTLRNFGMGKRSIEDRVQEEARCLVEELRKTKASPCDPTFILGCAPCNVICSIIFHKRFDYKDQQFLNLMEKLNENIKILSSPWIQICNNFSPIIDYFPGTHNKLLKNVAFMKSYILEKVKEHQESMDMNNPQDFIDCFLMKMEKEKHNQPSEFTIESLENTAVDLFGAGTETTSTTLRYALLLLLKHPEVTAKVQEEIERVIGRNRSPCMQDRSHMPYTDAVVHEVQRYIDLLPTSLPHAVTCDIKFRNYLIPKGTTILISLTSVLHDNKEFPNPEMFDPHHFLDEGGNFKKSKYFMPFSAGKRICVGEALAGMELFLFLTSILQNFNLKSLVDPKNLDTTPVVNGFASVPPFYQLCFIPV
Experiment: Cytochrome panel assay with activity outcomes
Conditions: recombinant CYP, pro-luciferin dealkylation, luminescence, p450-cyp2c9; series mostly up to 57.1 µM; activity, negative = inhibition: at the top concentration
% is scaled to controls: 0 for no effect and ±100 for the full control effect.

activity, negative = inhibition, inactive:
CN(Cc1ccco1)c1ccnc(-c2ccccc2C(F)(F)F)n1 -4.94% [at 2.29 µM]
c1cncc(CNc2ncn[nH]2)c1 -1.61% [at 11.4 µM]
CCNc1ncc2nc(-c3cccs3)c(=O)n(Cc3cccc(OC)c3)c2n1 -11%
c1ccc(CCNc2ccccn2)nc1 -7.63% [at 11.4 µM]
O=C(O)c1cc2ccccc2c(Cc2cc3ccccc3c(C(=O)O)c2O)c1O (tested in a mixture with another compound) -15.8% [at 25.6 µM]
CN(C)c1ccc(N=Nc2cccc3ccoc23)cc1 18.2% [at 11.4 µM]
Cc1cnc(CNc2cc(-c3ccccc3Cl)ncn2)cn1 8.89% [at 2.29 µM]
O=C(c1cc(C(F)(F)F)cc(C(F)(F)F)c1)N1CCC[C@@]2(CCN(c3ncccn3)C2)C1 -1.16%
O=C1N=C(N2CCOCC2)S/C1=C/c1cccs1 11.2%
O=C(CCN1C(=O)C2C3C=CC(C3)C2C1=O)Nc1ccc2ncccc2c1 (configuration not stated) -29.9%
Cc1cccc(C)c1OC[C@H](C)N -2.67% [at 25.6 µM]
C/C(CCN1CCc2nc(-c3ccccc3)c(-c3ccccc3)cc2C1)=N\OC[C@@H](O)COCc1ccco1 -7.86% [at 11.4 µM]
C1CCc2nnnn2CC1 -7.69% [at 25.6 µM]
Cc1cccc(Sc2c([N+](=O)[O-])ncn2C)n1 -5.86%
CCOc1ccc(C(=O)CCC(=O)O)cc1 13.4%
CC(=O)N1CC2(CC2)CC1c1ccccc1 (configuration not stated) 8.15%
COc1ccc(NC(=O)CN(C)S(=O)(=O)c2ccc(Cl)cc2)c([N+](=O)[O-])c1 -0.31%
COc1ccccc1CN1CCCC2(CCN(S(C)(=O)=O)CC2)C1 6.51%
CN1CCN(CN2C(=O)C3C4C=CC(C3C2=O)C2C3C(=O)N(CN5CCN(C)CC5)C(=O)C3C42)CC1 (configuration not stated) -2.91% [at 11.4 µM]
C[C@H](N)C1CCC(C(=O)Nc2ccncc2)CC1 (some centres not stated) -14.4%
COCCNc1ncnc2ccc(-c3ccc(N(C)C)cc3)cc12 -3.32% [at 2.29 µM]
COc1cccc(/C=N/NC(=O)c2nc(-c3ccccc3)cc(-c3ccccc3)n2)c1 11.1%
Cn1c(=O)c(-c2ccc(F)cc2)nc2cnc(N3CCOCC3)nc21 6.99%
COC(=O)c1cc(OC)c(OC)cc1NC(=S)N1CCCCC1 -15.7%
CCS(=O)(=O)N1CCC(C(=O)NCCCN2CCCC2)CC1 14.5%
CCNc1ncc2nc(-c3ccc(Cl)cc3)c(=O)n(C3CC3)c2n1 5.54%
CCCCC(=O)Nc1cc(OCC)c(NC(=O)c2ccccc2[N+](=O)[O-])cc1OCC -12.6%
N#Cc1ccccc1-c1ccc2ncnc(NCCN3CCOCC3)c2c1 2.09% [at 2.29 µM]
CCOc1ccc(NC(=O)c2ccc(Br)o2)c([N+](=O)[O-])c1 -22.4%
Cc1noc(C)c1-c1nccc(Nc2ccc(F)cc2)n1 25.8% [at 2.29 µM]
CC(C)(SCc1ccccc1)[C@H](N)C(=O)O -5.67% [at 11.4 µM]
Cc1cc2cc3c(C)cc(=O)oc3c(C)c2o1 -0.447% [at 25.6 µM]
CCOC(=O)/C(C#N)=C1/C=CN(C)C=N1 -14.9%
COc1cc(CNCCc2ccccc2)ccc1OCC(=O)NC(C)(C)C -0.348%

AC50, inactive:
Cc1cc(NC(=O)c2c([N+](=O)[O-])c(C)nn2C)no1
COC(=O)c1c(C)nc2ccccc2c1C(=O)O
Cc1cc(S(=O)(=O)NCCCN2CCOCC2)ccc1F
CC1CCC2(CC1)N=C(N)Nc1nc3ccccc3n12 (configuration not stated)

AC50, active:
CCOC(=O)c1c(C)oc2c1cc(O)c1ccccc12 1.12 µM
O=C(Nc1ncc(Cc2cccc(Cl)c2)s1)c1cccs1 11.2 µM
O=C(CSc1nc2ccccc2s1)NNC(=S)Nc1ccc(Br)cc1 5.01 µM
CC1=NN(c2ccccc2)C(=O)C1C(=O)c1ccc(Cl)cc1 (configuration not stated) 0.562 µM
CCCCCC(=O)N1CCCC(c2nc(-c3ccc(OC)cc3)no2)C1 (configuration not stated) 3.55 µM
O=S(=O)(c1ccccc1)N1CCC2(CCN(C(c3ccccc3)c3ccccc3)CC2)CC1 0.501 µM
O=C(c1ccc(Cl)c(Cl)c1)c1cc(-c2ccccn2)c(N2CCOCC2)s1 5.01 µM
COc1ccc(NC(=O)N2CCC3(CC2)CCN(S(C)(=O)=O)CC3)cc1 15.8 µM
Cc1nc(SCc2cccc(Oc3ccccc3)c2)n[nH]1 15.8 µM
Cc1ccc(S(=O)(=O)/C(C#N)=C/c2c(N3CC(C)OC(C)C3)nc3ccccn3c2=O)cc1 (configuration not stated) 11.2 µM
CCOC(=O)c1c(NC(=S)NC(=O)c2cnn(CC)c2)sc2c1CCC(C)C2 (configuration not stated) 5.01 µM
Cc1ccc(/C=C/c2ccc(=O)n(Cc3ccc(Cl)cc3Cl)n2)cc1 3.16 µM
Cc1nc(Sc2ccccc2)c(C#N)cc1-c1ccccc1 5.01 µM
COc1ccc(-c2cc(C(F)(F)F)nc(N3CCOCC3)n2)cc1OC 3.98 µM
Oc1cccc(-c2nc3c4c(ncn3n2)-c2ccccc2CC42CCCC2)c1 7.08 µM
CCOc1cc(/C=N/NC(=O)CNc2cccc(C)c2)ccc1OC(=O)c1ccccc1 5.01 µM
CCOC(=O)CC(NC(=O)c1ccc(C)cc1)c1ccc(C)cc1 (configuration not stated) 15.8 µM
CCCCCn1c(CN2CCCCC2C)nc2c1c(=O)n(C)c(=O)n2C (configuration not stated) 15.8 µM
COC(=O)c1c(-c2cc(OC)c(OC)c(OC)c2)c2ccnc(OCc3ncccn3)c2c(=O)n1Cc1ccnc(C)c1 12.6 µM
Cc1c(C=O)c2ccccn2c1C(=O)c1ccncc1 7.94 µM
CCCn1nc2cc(C(=O)NCCCCc3ccccc3)ccc2c1OCC 12.6 µM
CCN(CC)C(=O)Cn1cc(/C=C(\C#N)C(=O)N2CCN(c3ccccc3)CC2)c2ccccc21 3.55 µM
O=S(=O)(c1ccccc1)N1CCC[C@@]2(CCN(c3ccncc3)C2)C1 15.8 µM
C[C@@H](C(=O)NCCc1c[nH]c2ccccc12)[C@@H]1C[C@@]1(C)[C@@H](NC(=O)OCc1ccccc1)c1ccccc1 2.51 µM
